Each structure is given as a SMILES string. Out of some 310,000 compounds screened, about 1,000 (0.32%) were called active. The rule behind the calls is not given here. Only a sample is shown. Potency and affinity values are given separately.

This test in a line: PhoP regulon inhibitors, Salmonella typhi PhoP promoter GFP reporter, confirmatory (AID 1850).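 Note: 0% = induced wells with vehicle and 100% = uninduced wells.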 Conditions: fluorescence, 4 h, at 50 µM, stronger effect = higher value.
As for `Cc1nc(N)nc(Cl)c1Cc1ccc(Cl)cc1`, the inhibition is -7.07% (inactive).
The figure for `COc1ccc(Cc2c(C)nc(N)nc2Cl)cc1` is -7.38% (inactive).
As to `CCCCN(C)CCNC(=O)c1cc2cc3ccc(OC)cc3nc2o1`, the inhibition is 7.2% (inactive).
For `CCN(CC(=O)Nc1ccccc1C(F)(F)F)C(=O)CN1C(=O)NC2(CCCCC2)C1=O`, the inhibition is -5.21% (inactive).
The figure for `Nc1nc(SCC(=O)Nc2ccccc2Sc2ccccc2)n[nH]1` is -1.42% (inactive); for `COc1ccccc1NC(=O)CCn1cccc1` it is -6.32% (inactive).
Next, `C/C(=N\Nc1ccc2nncn2n1)c1cccs1`: 4.31% (inactive).
As for `C/C(=N\Nc1ccc2nncn2n1)c1ccco1`, the inhibition was 2.03% (inactive).
Next, `O=C(Nc1csc(Cc2c(Cl)cccc2Cl)n1)NN1CCOCC1`: -0.65% (inactive); `O=C(NCCCN1CCCC1)Nc1ccc(F)cc1`: 2.17% (inactive); `CN1CCN(CCCNC(=O)Nc2ccc([N+](=O)[O-])cc2)CC1`: 1.78% (inactive).
The figure for `COCC(=O)NNC(=O)Cc1ccc(Cl)cc1` is -2.72% (inactive).
As to `CC(C)COc1ccc(Cc2cnc(N)nc2N)cc1`, the inhibition was 15.8% (inactive).
In the case of `CC(C)Oc1ccc(Cc2cnc(=S)[nH]c2N)cc1`, the inhibition was 7.33% (inactive).
Next, `CCSc1ccccc1C(=O)N=C1NC(=O)CC2C(=O)NCCN12` (stereo not given): 1.96% (inactive); `O=C(COc1ccc(C(=S)N2CCOCC2)cc1)Nc1ccccc1C(F)(F)F`: -0.77% (inactive).
As to `O=C(NCCCNC(=O)c1ccc(-c2cc(Cl)ccc2Cl)o1)c1cnccn1`, the inhibition is 9.68% (inactive).
With `COc1cccc(C(=O)NC2=NCCS2)c1OC`, the inhibition was 2.77% (inactive).
In the case of `CCOC(=O)Nc1c2ccccc2nc2ccccc12`, the inhibition was -6.02% (inactive).
Next, `O=C(O)c1ccc(Nc2c3ccccc3nc3ccccc23)cc1`: 4.42% (inactive).
`CC(=O)C1=C(C)NC(=O)NC1c1ccccc1OCC(=O)NCCc1ccccc1` (stereo not given): the inhibition was 2.94% (inactive).
On to `Cc1nc2ccc(Br)cn2c1C(=O)N/N=C\c1ccccc1[N+](=O)[O-]`, for which the inhibition is -1.1% (inactive).
The figure for `O=C(COc1ccc(Cl)cc1Cl)N1CCCCCC1` is 3.1% (inactive); for `O=C(Nc1ccc(Cl)c(Cl)c1)Nc1nccs1` it is 0.93% (inactive).
As to `Fc1cccc(/C=N/Nc2ccccn2)c1`, the inhibition was -0.26% (inactive).
Next, `C(=N\c1nccs1)/c1cccnc1`: 10.7% (inactive); `Clc1cccc(Cl)c1/C=N\Nc1nccs1`: -7.79% (inactive).
`Cc1csc(N/N=C\c2cccnc2)n1`: the inhibition was -7.97% (inactive).
The figure for `FC(F)(F)c1ccc(N/N=C/c2cccnc2)nc1` is -6.21% (inactive); for `CC(=O)Nc1sc(N/N=C\c2cccc(Cl)c2)nc1-c1cccs1` it is -2.74% (inactive); for `O=C(Nc1ccc(Cl)cc1)Nc1nccs1` it is -2.29% (inactive).
On to `Cc1[nH]nc2c1C(c1ccccc1F)NC2=O` (stereo not given), for which the inhibition is 8.34% (inactive).
Next, `COc1cccc(NC(=O)N(CCN(C)C)C(C)c2cccnc2)c1` (stereo not given): 1.53% (inactive); `Cc1ccc(NC(=O)CCn2cnc3ccccc3c2=O)cc1Cl`: 5.48% (inactive).
Next, `CCOc1ccc(NS(=O)(=O)c2ccc(C(=O)NCC(c3ccc(OC)cc3)N3CCCC3)cc2)cc1` (stereo not given): 4.44% (inactive); `Cc1cccnc1Sc1c([N+](=O)[O-])ncn1C`: -0.07% (inactive).
As for `O=C(Nc1cccnc1)C1CCC(CNS(=O)(=O)c2cccc3nsnc23)CC1` (stereo not given), the inhibition was 8.22% (inactive).
For `CC(=O)c1cc(F)ccc1OCC(=O)N1CCCc2ccccc21`, the inhibition was 5.07% (inactive).
Turning to `CN1CCN(c2ccccc2NC(=O)c2ccc(N3CCCC3)c([N+](=O)[O-])c2)CC1`, the inhibition was 20.3% (inactive).
As for `O=S(=O)(Cc1ccccc1Cl)NCCc1ccccc1`, the inhibition is 0.01% (inactive).
With `CCOC(=O)c1sc(NC(=O)c2ccccc2)cc1C`, the inhibition was 3.11% (inactive).
The figure for `Cc1cc(NC(=O)c2ccccc2)cc(NC(=O)c2ccccc2)c1C` is 2.54% (inactive); for `Cc1nc(NC(=O)c2ccccc2)sc1C` it is -2.8% (inactive); for `Cc1sc(NC(=O)c2ccccc2)c(C(=O)c2ccccc2)c1C` it is -8.66% (inactive).
Next, `O=C(CSc1cc([N+](=O)[O-])cc(S(=O)(=O)Cc2ccccc2)c1)NC1CC1`: -3.36% (inactive).
On to `Cc1cccn2c(CNCC3OCCc4ccccc43)c(C(=O)N3CCCCC3)nc12` (stereo not given), for which the inhibition was 2.24% (inactive).
For `COc1ccc(C(=O)NCCc2cc3ccc(C)c(C)c3[nH]c2=O)cc1OC`, the inhibition was -4.33% (inactive).
Turning to `O=C1OCC(CO)(CO)N=C1NNc1ccccc1Cl`, the inhibition was 8.82% (inactive).
Next, `O=C1OCC(CO)(CO)N=C1NNc1cc(Cl)ccc1Cl`: 6.11% (inactive).
The figure for `Cc1cc(C)c(NC(=O)C2CCCN2CCO)c(C)c1` (stereo not given) is 6.37% (inactive); for `Cc1cc(C)cc(NC2=NC3(CCCCC3)N=C(N)N2)c1` it is 18% (inactive); for `COc1ccc(OC)c(NC2=NC3(CCCC3)N=C(N)N2)c1` it is -3.8% (inactive).
On to `Cc1ccc(NC2=NC3(CCCCC3)N=C(N)N2)c(C)c1`, for which the inhibition was 8.94% (inactive).
The figure for `Cc1ccccc1NC1=NC2(CCCC2)N=C(N)N1` is -0.71% (inactive).
The figure for `NC1=NC2(CCCC2)N=C(Nc2ccccc2)N1` is 0.23% (inactive); for `Cc1cccc(NC2=NC3(CCCCC3)N=C(N)N2)c1C` it is 1.1% (inactive).
The figure for `COc1ccc(OC)c(NC2=NC3(CCCCC3)N=C(N)N2)c1` is -2.55% (inactive); for `Cc1ccc(C)c(NC2=NC3(CCCCC3)N=C(N)N2)c1` it is -8.53% (inactive); for `COc1ccc(S(=O)(=O)N2CCCc3ccccc32)cc1[N+](=O)[O-]` it is 1.36% (inactive).
As to `Clc1ccc(-c2c[n+]3c(n2-c2ccccc2)SCC3)cc1`, the inhibition is 22.2% (inactive).
Next, `CCc1cc2cc(C)ccc2nc1SCC(=O)Nc1cc(C)on1`: -6.66% (inactive).
Turning to `COc1cccc(CNC(=O)CC(NC(=O)c2ccccc2)c2ccccc2)c1` (stereo not given), the inhibition is -2.43% (inactive).
Take `O=[N+]([O-])c1cc(NCCO)c(N2CCCCCC2)c2nonc12`: the inhibition was -4.05% (inactive).
With `CCCS(=O)(=O)N1CCC(C(=O)NC2CCCC(C)C2C)CC1` (stereo not given), the inhibition is 3.41% (inactive).
For `C[C@H](NC(=O)[C@@H]1Cc2ccccc2CN1)C(=O)Nc1ccc2c(c1)OCCO2`, the inhibition is -6.47% (inactive).
As to `CCc1cccc2c(C(=O)COC(=O)c3ccc(O)cc3)c[nH]c12`, the inhibition was -22.3% (inactive).
On to `CCc1cccc2c(C(=O)COC(=O)c3ccccc3)c[nH]c12`, for which the inhibition was -6.08% (inactive).
`O=C(c1ccco1)N1CCN(C(=O)C23CC4CC(CC(C4)C2)C3)CC1`: the inhibition was -6.11% (inactive).
Next, `O=C(O)c1ccc(Nc2nc3ccc(Cl)cc3[nH]2)cc1`: -11.1% (inactive).
For the molecule `O=C(O)c1ccc(-c2nnn(Cc3cccc(C(F)(F)F)c3)n2)cc1`, the inhibition was 16.4% (inactive).
As for `CC1CCC(NC(=O)c2ccc(S(C)(=O)=O)cc2)CC1` (stereo not given), the inhibition was -20% (inactive).
For the molecule `CCc1ccc(NC(=O)[C@H](C)NC(=O)C2CCN(C(=O)[C@@H](N)C(C)C)CC2)cc1`, the inhibition was 3.36% (inactive).
Next, `Cc1oc(-c2cccc(Cl)c2)nc1CN1CCC(C(=O)NC2CC2)CC1`: -4.63% (inactive); `Cc1oc(-c2cccc(Cl)c2)nc1CN1CCC(C(=O)NCC2CCCO2)CC1` (stereo not given): 1.34% (inactive).
The figure for `CCN1CCN(CCNC(=O)C2CCN(Cc3nc(-c4ccc(Cl)cc4)oc3C)CC2)CC1` is 6.8% (inactive); for `CCN(CCNC(=O)C1CCN(Cc2nc(-c3ccc(Cl)cc3)oc2C)CC1)c1ccccc1` it is 6.02% (inactive); for `COCCCNC(=O)C(F)(F)C(F)(F)C(=O)NCCCOC` it is -11.6% (inactive).
As for `S=C(NCCc1ccccn1)Nc1ccccc1`, the inhibition is 7.23% (inactive).
Regarding `Cc1cccc(C)c1NC(=O)C[N+](C)(C)CC(O)COc1cccc2ccccc12` (stereo not given), the inhibition was -1.2% (inactive).
The figure for `Cc1cc(C)c(NC(=O)COc2nncc3ccccc23)c(C)c1` is -9.5% (inactive); for `CCn1cc(/C=C/C(=O)c2ccc(O)cc2)c(C)n1` it is 2.07% (inactive); for `O=c1c2ccccc2nc(-c2ccc([N+](=O)[O-])cc2)n1-c1ccccc1` it is -1.83% (inactive).
Take `c1ccc2c(c1)C(=NCC1CCCO1)NC2=NCC1CCCO1` (stereo not given): the inhibition was -5.37% (inactive).
In the case of `O=S1(=O)NC(=NC2CCCCCC2)c2ccccc21`, the inhibition was -8.09% (inactive).
On to `CCOC(=O)[C@@H]1[C@H]2COc3cc(OC)ccc3[C@H]2N2C(=O)N(c3ccc(C(F)(F)F)cc3)C(=O)[C@@]12C`, for which the inhibition was -14.6% (inactive).
As for `CCOC(=O)c1c(C)[n+]([O-])c2ccc3c(non3O)c12`, the inhibition was -9.19% (inactive).
Turning to `CC(=O)c1c(C)[n+]([O-])c2ccc3c(non3O)c12`, the inhibition was 14.6% (inactive).
`CCCn1c(SCC(=O)OCc2ccccc2)nc2c1c(=O)n(C)c(=O)n2C`: the inhibition is -3.63% (inactive).
As to `Cc1ccc(S(=O)(=O)N(C)C)cc1NC(=O)COC(=O)/C=C/c1ccc2ccccc2n1`, the inhibition was -5.07% (inactive).
As for `CCOc1ccc(NC(=O)C(=O)NCCN2CCN(S(=O)(=O)c3ccccc3)CC2)cc1`, the inhibition is 3.61% (inactive).
The figure for `O=C1[C@@H]2C(c3cccnc3)=NO[C@@H]2C(=O)N1c1ccc(Br)cc1` is -5.51% (inactive); for `Oc1cccc2cc3cccc(O)c3c(O)c12` it is 7.19% (inactive).
The figure for `COc1cc2cccc(OC)c(=O)c2c(O)c1OC` is -19.1% (inactive); for `Cc1ccc(S(=O)(=O)NCC2CCC(C(=O)N3CCN(C)CC3)CC2)cc1` (stereo not given) it is 5.88% (inactive); for `CC(C)(C)Cc1nnc(NS(=O)(=O)c2ccc([N+](=O)[O-])cc2)s1` it is -2.4% (inactive).
As for `CC(Nc1nc(-c2ccccc2)nc2ccccc12)c1ccccc1` (stereo not given), the inhibition was 18% (inactive).
As to `CC(Nc1nc(N2CCNCC2)nc2ccccc12)c1ccccc1` (stereo not given), the inhibition was 17.9% (inactive).
Consider `CC(Nc1nc(N2CCN(S(C)(=O)=O)CC2)nc2ccccc12)c1ccccc1` (stereo not given), for which the inhibition is -4.59% (inactive).
Regarding `OCCNc1nc(N2CCCCC2)nc2ccccc12`, the inhibition was 4.37% (inactive).
For `CC(C)S(=O)(=O)c1nsc2nc(=O)c(/C=C3\C=Nc4ccccc43)c(N)n12`, the inhibition is -9.31% (inactive).
The figure for `Cc1occc1C(=O)NNC(=O)Nc1ccc([N+](=O)[O-])cc1` is 0.48% (inactive); for `CC(C)(Oc1ccc(Cl)cc1)C(=O)NCCN1C(=O)S/C(=C/c2cccnc2)C1=O` it is -8.14% (inactive); for `O=C(CN1CCN(Cc2ccc3c(c2)OCO3)CC1)Nc1ccc(F)cc1` it is 2.19% (inactive).
Take `O=C(O)C1C2C=CC(O2)C1C(=O)NCc1ccc2c(c1)OCO2` (stereo not given): the inhibition was 4.49% (inactive).
Consider `O=C(O)C(Cc1c[nH]c2ccccc12)NS(=O)(=O)c1ccc2ccccc2c1` (stereo not given), for which the inhibition is -4.9% (inactive).

The values are drawn from PubChem BioAssay AID1850 (Southern Research Specialized Biocontainment Screening …, 2009).
